Hit rate of the full screen: of about 360,000 compounds, about 1,400 (0.39%) were called active. Rule as the data show it: active = inhibition above about 5% (passing the limit was not always enough); inactive = the rest. For the sample, actives were picked, then their nearest neighbours and some compounds at random.
molecular target: Tyrosine-protein kinase ABL1 (Homo sapiens) + Ras and Rab interactor 1 (Homo sapiens) (UniProt P00519+Q13671); assay: disruptors of human Abl and Rin1 association – biochemical, TR-FRET, primary screen (AID 588664); conditions: TR-FRET Rin1/Abl binding, at 7.35 µM, active compounds read high
Sequence (P00519 whole entry, looked up): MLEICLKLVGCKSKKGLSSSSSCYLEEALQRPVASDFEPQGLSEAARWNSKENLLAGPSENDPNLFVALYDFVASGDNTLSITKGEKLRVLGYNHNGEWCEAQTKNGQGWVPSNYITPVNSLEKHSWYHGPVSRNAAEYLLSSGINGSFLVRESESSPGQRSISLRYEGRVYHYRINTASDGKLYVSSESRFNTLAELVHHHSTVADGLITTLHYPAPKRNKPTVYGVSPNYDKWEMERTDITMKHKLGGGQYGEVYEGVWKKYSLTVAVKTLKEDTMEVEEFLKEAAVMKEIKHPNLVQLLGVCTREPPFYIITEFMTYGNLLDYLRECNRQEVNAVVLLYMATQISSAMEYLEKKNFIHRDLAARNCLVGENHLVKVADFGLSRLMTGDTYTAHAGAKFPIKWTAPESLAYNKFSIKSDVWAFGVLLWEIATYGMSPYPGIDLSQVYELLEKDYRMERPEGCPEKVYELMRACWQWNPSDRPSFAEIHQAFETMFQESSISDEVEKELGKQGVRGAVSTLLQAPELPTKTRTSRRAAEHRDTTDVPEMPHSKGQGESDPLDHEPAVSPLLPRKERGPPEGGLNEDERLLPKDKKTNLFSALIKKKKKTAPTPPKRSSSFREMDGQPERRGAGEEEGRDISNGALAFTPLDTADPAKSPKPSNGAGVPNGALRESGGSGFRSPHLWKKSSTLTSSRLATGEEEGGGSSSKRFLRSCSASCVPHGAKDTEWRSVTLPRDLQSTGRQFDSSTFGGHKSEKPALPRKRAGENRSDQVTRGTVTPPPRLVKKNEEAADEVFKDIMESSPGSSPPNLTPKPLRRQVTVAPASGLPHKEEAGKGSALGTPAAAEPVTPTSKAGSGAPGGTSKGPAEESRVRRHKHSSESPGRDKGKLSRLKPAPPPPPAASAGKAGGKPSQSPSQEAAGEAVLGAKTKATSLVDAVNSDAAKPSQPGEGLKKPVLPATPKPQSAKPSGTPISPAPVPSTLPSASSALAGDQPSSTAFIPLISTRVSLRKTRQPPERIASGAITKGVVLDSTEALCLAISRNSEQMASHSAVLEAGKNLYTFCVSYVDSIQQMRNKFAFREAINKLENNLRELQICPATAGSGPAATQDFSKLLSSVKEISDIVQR
Sequence (Q13671 whole entry, looked up): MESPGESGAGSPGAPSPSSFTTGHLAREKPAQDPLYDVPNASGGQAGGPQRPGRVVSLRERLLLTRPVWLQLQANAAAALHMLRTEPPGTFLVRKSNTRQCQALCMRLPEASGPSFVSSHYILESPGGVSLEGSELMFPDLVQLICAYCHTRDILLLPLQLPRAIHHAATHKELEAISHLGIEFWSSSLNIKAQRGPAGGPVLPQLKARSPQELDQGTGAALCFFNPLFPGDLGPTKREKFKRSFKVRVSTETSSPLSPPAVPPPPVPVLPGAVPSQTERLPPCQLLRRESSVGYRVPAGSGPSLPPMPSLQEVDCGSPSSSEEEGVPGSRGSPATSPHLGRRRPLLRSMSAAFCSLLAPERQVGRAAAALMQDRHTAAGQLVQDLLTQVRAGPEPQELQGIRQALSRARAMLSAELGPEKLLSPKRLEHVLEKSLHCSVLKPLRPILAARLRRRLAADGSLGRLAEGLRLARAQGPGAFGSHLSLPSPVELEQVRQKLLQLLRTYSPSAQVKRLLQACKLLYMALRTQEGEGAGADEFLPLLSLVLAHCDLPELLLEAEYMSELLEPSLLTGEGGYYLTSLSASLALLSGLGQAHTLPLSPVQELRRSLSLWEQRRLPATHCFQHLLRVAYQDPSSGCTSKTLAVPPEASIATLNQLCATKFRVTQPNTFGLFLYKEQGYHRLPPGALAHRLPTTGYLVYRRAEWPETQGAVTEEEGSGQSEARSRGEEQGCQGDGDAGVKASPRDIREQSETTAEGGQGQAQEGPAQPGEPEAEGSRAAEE

| Compound | inhibition |
| --- | --- |
| O=c1oc2ccccc2cc1-c1cn(-c2ccccc2)c(=S)[nH]1 | -2.16% (inactive) |
| COc1ccc(NC(=O)C2CCC(CNS(=O)(=O)c3csc(C(N)=O)c3)CC2)cc1OC (stereo not drawn) | -0.76% (inactive) |
| O=C(Nc1nn(Cc2ccccc2F)cc1Br)c1cccs1 | -1.24% (inactive) |
| CC(CCO)Nc1nc2c([nH]1)c(=O)n(C)c(=O)n2C (stereo not drawn) | 7.16% (active) |
| O=C(CCN1C(=O)[C@H]2CC=CC[C@H]2C1=O)NCc1nc(-c2ccccc2)no1 | 4.64% (inactive) |
| O=C(c1ccc(OC2CCN(C/C=C/c3ccc(F)cc3)CC2)cc1)N1CCCCC1 | 4.14% (inactive) |
| O=C(O)/C(=C/c1cccnc1)NC(=O)c1ccccc1 | -1.66% (inactive) |
| Cn1c(=O)cc(SCC(=O)N2CCCC2)c2cc(Cl)ccc21 | -25.5% (inactive) |
| CCOC(=O)N1CCN(C(=O)C2CCCN(c3ncnc4c3sc3cccc(F)c34)C2)CC1 (stereo not drawn) | 6.58% (active) |
| CC(OC(=O)c1ccc(NC(=O)CC#N)cc1)C(=O)Nc1ccc(S(=O)(=O)N2CCCC2)cc1 (stereo not drawn) | 2.43% (inactive) |
| O=C(Nc1ccc(S(=O)(=O)Nc2ncccn2)cc1)c1cncc(Br)c1 | 11.3% (active) |
| C=C1c2c(Cl)ccc(O)c2C(O)=C2C(=O)[C@]3(O)C(O)=C(C(N)=O)C(=O)[C@@H](N(C)C)[C@@H]3[C@@H](O)C12 (stereo partly drawn) | 20.6% (active) |
| Oc1c(C(c2ccccn2)N2CCOCC2)ccc2cccnc12 (stereo not drawn) | 27% (active) |
| COc1ccc(CNC(=O)C2CCCC2)cc1 | -1.61% (inactive) |
| CC(C)(C)NC(=O)NC(=O)COC(=O)Cn1c(C(F)(F)F)nc2ccccc21 | 2.76% (inactive) |
| Cc1nn(-c2ncc(C(F)(F)F)cc2Cl)c(=O)n1-c1ccccc1 | 7.67% (active) |
| CC(=O)Nc1ccc(CN2CCC(Oc3ccc(C(=O)N4CCCC4)cc3)CC2)cc1 | 7.35% (active) |
| CCn1c(SCC(=O)Nc2ccc(OC)c(OC)c2)nnc1-c1c[nH]c2ccccc12 | 3.38% (inactive) |
| CCc1ccc(CNC(=O)C2CCCN(c3nc4ccccc4o3)C2)cc1 (stereo not drawn) | 1.27% (inactive) |
| CCOC(=O)N1CCN(C(=O)C2CCN(Cc3ccc(OC)cc3OC)CC2)CC1 | 0.29% (inactive) |
| COC(=O)c1ccc(COC(=O)C2CCN(S(=O)(=O)c3c(Cl)cccc3Cl)CC2)o1 | 15.2% (active) |
| C=CCn1cc(C(=O)NCc2ccc(Cl)cc2)c(=O)c2cc(S(=O)(=O)N(CC)CC)ccc21 | 6.23% (active) |

| Compound | inhibition |
| --- | --- |
| Cc1cccc(C)c1NC(=O)CSc1nc2c([nH]1)c(=O)n(C)c(=O)n2C | 0.29% (inactive) |
| CCOc1c2ccc(C(=O)NCc3ccc(OC(F)(F)F)cc3)cc2nn1C | 3.17% (inactive) |
| CCOC(=O)c1c(NC(=O)CN2C(=O)NC3(CCC(C)CC3)C2=O)sc(C)c1CC (stereo not drawn) | 0.02% (inactive) |
| COc1ccc2c(c1)c(=O)c(C(=O)c1ccc(Cl)cc1)cn2CC(=O)Nc1ccc(F)cc1 | -3.04% (inactive) |
| CC(C)CCC(=O)Nc1cc(S(=O)(=O)N2CCOCC2)ccc1N1CCCC1 | -1.79% (inactive) |
| Cc1ccccc1N1CCN(CC(=O)NCc2ccc(Cl)cc2)CC1 | 1.14% (inactive) |
| Cc1cc(C)n(CCNCc2c(C(=O)N3C[C@@H](C)O[C@@H](C)C3)nc3ccc(Cl)cn23)n1 | 5.28% (inactive) |
| O=C(c1cn(-c2ccccc2)nc1-c1cc2ccccc2oc1=O)N1CCOCC1 | 8.23% (active) |
| CN(C)S(=O)(=O)c1ccc(N2CCCC2)c(C(=O)Nc2cccc(F)c2)c1 | 7.03% (inactive) |
| O=C(NC(c1ccc(Cl)cc1)c1cnccn1)C1CCN(Cc2ccc(Cl)cc2)CC1 (stereo not drawn) | -1.67% (inactive) |
| Cc1ccc(S(=O)(=O)C2(S(=O)(=O)c3ccc(C)cc3)CCCC2)cc1 | 1.29% (inactive) |
| C#CCOCCOCCOCCNc1nc(N2CCN(C(=O)[C@H](Cc3ccc(O)cc3)n3cc(C(N)CC(C)C)nn3)CC2)nc(N2CCN(C(=O)[C@H](CCC(=O)O)n3cc(C(N)[C@H](C)CC)nn3)CC2)n1 (stereo partly drawn) | 2.63% (inactive) |
| COc1cccc(N2C(=O)C3CCCN3C2c2ccc(F)cc2)c1 (stereo not drawn) | 1.17% (inactive) |
| Cn1nc([N+](=O)[O-])nc1Sc1ccc(C(C)(C)C)cc1 | -6.46% (inactive) |
| O=[N+]([O-])c1cc(C(F)(F)F)ccc1NCCc1ccncc1 | -3.62% (inactive) |
| CCOC(=O)C1=C(COC(=O)[C@H](C)NS(=O)(=O)c2ccccc2F)NC(=O)NC1C (stereo partly drawn) | 2.47% (inactive) |
| Cc1ccc(C2CC(c3cccc(C)c3)n3nc(N)nc3N2)cc1 (stereo not drawn) | -1.41% (inactive) |
| CCOC(=O)C1CCCN(C(=O)c2ccc(C)c(S(=O)(=O)N3CCCCC3)c2)C1 (stereo not drawn) | 2.16% (inactive) |
| CCc1cc2c(NC3CCCC3)ncnc2s1 | -2.86% (inactive) |
| COc1ccc(N2C(=O)C3CCCN3C2c2cccs2)cc1 (stereo not drawn) | 7.79% (active) |
| C=CCn1c(SCC(=O)CC(=O)OCC)nc2cc(C(=O)N3CCC(C(N)=O)CC3)ccc2c1=O | -1.96% (inactive) |
| O=C(NC(c1ccc(-c2ccccc2)cc1)c1cnccn1)C1CCN(CCOc2ccc(Cl)cc2Cl)CC1 (stereo not drawn) | -3.71% (inactive) |

| Compound | inhibition |
| --- | --- |
| CCOc1ccccc1NC(=O)COc1ccc(S(=O)(=O)N2CCCC2)cc1 | 2.38% (inactive) |
| C=C(Br)Cn1c(CCCC)nc2ccccc21 | -1.26% (inactive) |
| Cc1nn(C)cc1S(=O)(=O)N1CCN(c2ccc(F)cc2)CC1 | 1.17% (inactive) |
| NC(=O)c1ccsc1NC(=O)COC(=O)Cc1n[nH]c(=O)c2ccccc12 | 1.63% (inactive) |
| CCc1cc2c(N3CCN(c4nnc(CC)s4)CC3)ncnc2s1 | 7.4% (active) |
| COc1ccc(N2C(=O)C3CCCN3C2c2cc(OC)c(OC)cc2OC)cc1 (stereo not drawn) | -1.54% (inactive) |
| O=c1c2ccccc2ccc2ccc(P(=O)(O)O)cc12 | 0.55% (inactive) |
| CN(C)C=NC(=O)c1cccn1-c1ncc(C(F)(F)F)cc1Cl | 1.65% (inactive) |
| O=C(O)CC1S/C(=N\N=C/c2ccccc2O)N(c2ccc(O)cc2)C1=O (stereo not drawn) | 1.65% (inactive) |
| CCN(CC)CCCNC(=O)c1cn(C)c2ccc(S(=O)(=O)N(C)C3CCCCC3)cc2c1=O | 2.19% (inactive) |
| Cc1cc(NC(=O)CSCC(=O)NC(C)c2ccccc2)no1 (stereo not drawn) | 9.74% (active) |
| COC(=O)CN1C(C)=Nc2ccc(Br)cc2C1c1ccccc1 (stereo not drawn) | 0.76% (inactive) |
| Cc1c(CCC(=O)O)c(=O)oc2c(C)c(OCc3ccccc3Cl)ccc12 | 1.81% (inactive) |
| OC[C@@H]1CN(Cc2ccc(Cl)cc2)C[C@H](n2cnc3c(NCc4ccncc4)ncnc32)O1 | 7.27% (active) |
| CCOc1ccc(CNC(=O)C2CCCN(c3nnc(C)c4c(C)n(-c5ccccc5)nc34)C2)cc1 (stereo not drawn) | 20.2% (active) |
| Cc1cc(C)c(C(N)=O)c(Cl)n1 | -1.52% (inactive) |
| Cc1cc2ccccc2n1CCNC(=O)COc1ccc2ccccc2c1 | 7.69% (active) |
| Cc1cc(NC(=O)CSCc2ccccc2C)no1 | -2.34% (inactive) |
| COCCNC(=O)COc1ccc(N(C)S(=O)(=O)c2ccc3ccccc3c2)cc1 | 1.04% (inactive) |
| Oc1ccc2ccc3cccc[n+]3c2c1 | -21.5% (inactive) |
| CCNS(=O)(=O)c1ccc(NC(=O)c2cncc(Br)c2)cc1 | -2.97% (inactive) |
| Cc1ccc(C)c(NS(=O)(=O)c2ccc(OCC(=O)NCc3cccnc3)cc2)c1 | 2.47% (inactive) |

| Compound | inhibition |
| --- | --- |
| CCCn1c(N)c(C(=O)CSc2nnc(Cc3cccs3)n2C2CC2)c(=O)[nH]c1=O | 2.22% (inactive) |
| Nc1nc2n(n1)C(c1ccco1)CC(c1ccc(Cl)c(Cl)c1)N2 (stereo not drawn) | 6.57% (active) |
| C#CCOCCOCCOCCNc1nc(N2CCN(C(=O)C(Cc3ccc(O)cc3)n3cc(C(N)CC(C)C)nn3)CC2)nc(N2CCN(C(=O)C(Cc3ccc(O)cc3)n3cc(C(N)C(C)CC)nn3)CC2)n1 (stereo not drawn) | 14.3% (active) |
| CCOC(=O)N1CCN(Cc2oc(CO)cc(=O)c2O)CC1 | 1.56% (inactive) |
| Cc1noc(C)c1COC(=O)c1cc2ccccc2cc1O | 1.08% (inactive) |
| CC(=O)c1cccc(NC(=O)C2CCN(C(=O)c3ccccc3Cl)CC2)c1 | -0.65% (inactive) |
| COc1ccc(CNC(=O)c2cc(C(=O)C3CC3)c[nH]2)cc1 | 11.6% (active) |
| CC1(C)C=Cc2c(ccc3c2OC[C@@H](c2ccc(O)cc2O)C3)O1 | -2.38% (inactive) |
| C=CCN1C(=O)c2ccc(C(=O)N3CCC(C(=O)OCC)CC3)cc2C1=O | 2.75% (inactive) |
| O=C(NNc1c2ccccc2nc2ccccc12)c1cc2ccccc2cc1O | 5.94% (active) |
| Cc1cccc(CN2CCN(C3CN(Cc4ccccc4)S(=O)(=O)C3)CC2)c1 (stereo not drawn) | 5.69% (inactive) |
| Cc1c(NC(=O)C(C)OC(=O)c2ccccc2O)c(=O)n(-c2ccccc2)n1C (stereo not drawn) | -1.15% (inactive) |
| N#C/C(=C\N1CCOCC1)S(=O)(=O)c1ccc(Cl)cc1 | 0.04% (inactive) |
| Cc1cccc(OCc2nnc(SCc3nc4cc(C(F)(F)F)ccc4c(=O)[nH]3)o2)c1 | 4.23% (inactive) |
| Cc1nn(Cc2ccccc2)c(C)c1C(=O)N1CCN(CC(=O)Nc2ccccc2Cl)CC1 | 2.44% (inactive) |
| O=S1(=O)CC(N2CCN(c3ccccn3)CC2)CN1Cc1ccc(F)cc1 (stereo not drawn) | 1.04% (inactive) |
| COc1cc2c(cc1O)C(SC)=NC(C)(C)C2 | 2.88% (inactive) |
| C=CCNC(=O)c1ccccc1NC(=O)c1ccc(Cl)c(S(=O)(=O)Nc2cccc(C)c2C)c1 | 3.96% (inactive) |
| COC(=O)c1ccccc1NC(=O)CSc1ccccn1 | -0.76% (inactive) |
| c1ccc(Cc2nn3c(Cn4cnc5ccccc54)nnc3s2)cc1 | 6.72% (inactive) |
| Cc1c(C(=O)Nc2ccccc2)sc2nc3n(c(=O)c12)CCCCC3 | -0.6% (inactive) |
| CCOc1ccc(S(=O)(=O)N2CCC(C(=O)OCc3ccc(OC)cc3)CC2)cc1 | 3.73% (inactive) |

— PubChem BioAssay AID588664 (The Scripps Research Institute Molecular Screening Center, 2011)
